Experimental data taken from the supplement of paper PMC6555819.

What was measured:
Test in all cases: PBM binding z-score (relative to random genomic background probes); higher = stronger binding; sequences stand for … in GC…GCGATTGACAGCGTAGAATGAAGG
[1] = system: RARb homodimer (NR concentration 270 nM)
Method in brief: (§1)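 For binding z-scores, the reference was random background probes on custom Agilent 4×180K protein-binding microarrays. These arrays were incubated 1 h with ligand-free nuclear receptor dimers in PBS pH 7.4, 2% milk, 0.02% Triton X-100, 1 mM DTT, 0.2 mg/mL BSA and 0.4 mg/ml salmon testes DNA. Fluorescence was scanned after antibody detection of each partner (one per run) and regression-normalized.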

[2] = system: RARg:RXRa (NR concentration 270 nM, RXRa partner concentration 90 nM)
Method in brief: as §1

[3] = system: RARg homodimer (NR concentration 270 nM)
Method in brief: as §1

[4] = system: RXRa DBDmut IVT, anti-RXR (DBD mutation: RXRa K156A/R161A, NR concentration 90 nM)
Method in brief: as §1

[5] = system: RXRa homodimer (NR concentration 180 nM)
Method in brief: as §1

[6] = system: THRa:RXRa (NR concentration 90 nM, RXRa partner concentration 90 nM)
Method in brief: as §1

[7] = system: THRa homodimer (NR concentration 90 nM)
Method in brief: as §1

[8] = system: VDR homodimer (NR concentration 270 nM)
Method in brief: as §1

Sequence	PBM binding z-score [1]	PBM binding z-score [2]	PBM binding z-score [3]	PBM binding z-score [4]	PBM binding z-score [5]	PBM binding z-score [6]	PBM binding z-score [7]	PBM binding z-score [8]
CCTCGGAGGGCAGAAGGTCAGAGCTGTCCGCTTT	3.76	4.71	4.01	-0.118	2.82	1.47	-0.593	-0.355
ATGTCTAGGTAACCAAGTTCAGTGAATGCCGAAC	1.34	0.808	0.759	0.268	0.737	1.42	0.382	2.08
AATACAGGGTCACTAGGGCAGAGTAGGTACGAAT	3.68	5.3	5.01	2.74	5.8	3.45	1.6	2.98
CCGACTGGGGCAAGGTTACGATAACGCACAGCCA	1.22	1.18	1.56	-0.192	1.47	1.28	0.056	-0.241
CATACAGGGTCAGGTAGGCCAGAGTAGGGACGGC	3	4.2	4.14	0.816	4.12	2.93	0.964	1.14
AGAACGAGGGCACGCTGAGTTGATAGCGGAGTAG	1.17	1.85	2.56	1.97	1.26	1.86	0.248	2.34
GCGACTCGGGCAAAGCAGGTTACCATAAGGTTGG	0.473	0.453	0.464	-0.723	0.252	1.87	-0.264	-0.533
ATATGTAGGTTCAGGGTCATTCAGGTTGGTTCGC	3.58	4.1	3.01	3.37	5.25	3.92	3.36	6.06
AGAAAGAGGGCACGCTGAGTTGATAGCAGAGTAG	1.64	2.5	3.08	1.36	1.83	1.5	-0.338	1.23
AGAGTGAGGTTATACGTAGATCAGGGAAGAAAGT	1.53	1.82	1.28	1.38	2.03	2.21	1.15	1.41
CTCGAAAGGTCGGCTGAGGTGAGTATACGGATAA	2.61	3.82	3.8	0.843	3.44	5.13	1.12	0.549
CCTATTACTTGACCATAAGGGCAACCGAAGCTCG	1.99	0.821	1.15	0.77	0.915	1.84	1.86	1.23
CCTTCCGGGTCACGAGGTTATAGCACGACGAGCG	4.02	6.06	5.4	1.68	7.05	4.22	2.95	2.57
CGTCCAAGGTCAAAGGTCAGTGAGGAGATGACGG	5.41	8.78	8.47	3.92	10.4	4.81	2.98	4.41
CTCGAAAGGTCGGTTGAGTTGAGTATACGGATAA	1.34	2.4	2.35	1.33	1.81	3.4	0.44	1.37
CATCGGAGGACAACAGGAGGTCAGAGCTGCCAGA	3.62	3.59	3.48	0.373	2.29	3.01	1.31	1.1
CAAACTAGATCAAAGGTCAAAGTCGAGCCAACCA	4.67	6.29	5.66	2.16	7.75	3.51	0.812	2.87
TCGAGTAGGTTAGGGGCAATCAGAATGGCGTCGA	0.79	0.398	0.315	0.12	0.782	0.826	0.262	0.267
CGTCCAAGGTCAGAGCGGTCAGTGAATGCCGAGT	4.33	5.22	6.15	2.61	3.84	3.6	1.54	2.42

Sequence	PBM binding z-score [1]	PBM binding z-score [2]	PBM binding z-score [3]	PBM binding z-score [4]	PBM binding z-score [5]	PBM binding z-score [6]	PBM binding z-score [7]	PBM binding z-score [8]
TTACCAAGGTGAAAGGTCGTGGATGCACGCCTTG	2.98	5.09	2.53	0.256	6.85	3.45	0.939	0.435
TTACCAAGGTGAAGGTCGTTTATCCCTCTGTAGA	1.99	1.2	1.11	0.869	1.49	2.5	1.18	1.61
TCATATACGTAAAGGTGAAAGTCGAACGATATGA	1.53	1.65	1.22	0.638	2.1	1.13	-0.853	-0.424
ACCGAAAGGTCGACGAGGTGAGTATACACCGTTT	3.18	4.28	4.13	1.58	4.27	3.61	0.645	1.01
GCATATAGGTAATACAAGGTTAAAGTCCGATTGT	1.42	0.95	0.775	0.599	1.39	4.03	0.575	0.898
ACTAGTTGGTCAGCTGAGGTCACGCACAATTCGG	4.79	4.85	4.8	1.32	4.79	5.26	5.78	3.51
CCTGATAGGTCAATGGTCAGCTAAAGCAGCTCGC	3.38	4.62	4.89	1.32	3.76	1.72	-0.0298	0.339
TCTTGTAGATCAACAGGAGTTTAAGAAAGATCGA	-0.522	0.249	-0.0816	0.335	0.176	-0.275	-1.05	0.485
GCTCGAAGGACAAGGTCAGAGCTTTGTCCGTAGA	3.06	3.15	3.49	0.0106	2.51	2.65	0.93	0.387
CCTAGTTGGTCAGGAGGTAACACACCGGATATGA	1.01	0.732	0.881	-0.282	0.455	0.766	0.712	0.75
CCGACTGGTGCATAAGGTTACCATAAGCCAGCCC	1.25	0.548	0.37	0.0565	0.963	1.99	1.58	0.347
AGAAGGAGGGCAATGAGTTGATAGCACGGGTGGC	1.51	0.896	1.46	0.955	0.646	0.385	0.339	2.51
GCTCGGAGGACAAGGTCAGAGCGTTGTCCGTAGA	2.97	3.26	3.69	0.33	2.43	2.89	1.25	0.555
TCATATAGGTAAAAGGTTAAAGTCGGTGTGGTAA	2.41	3.05	1.54	2.12	4.88	2.27	0.509	0.746
TCTTGTAGATCAAGCAGGTTCAGAAAGCCTGAGT	-0.055	-0.213	-0.414	0.872	0.0665	0.613	-0.659	2.13
GCATATAGGGAATACAAGGTGAAAGTCCGATTGT	0.509	0.203	0.249	0.292	0.268	3.15	0.78	-0.263
ATCACTAGGTAAAGTTCAGTGAAAGATCGATAGA	2.57	2.32	2.39	1.44	1.55	1.24	0.158	2.29
ACTAGCAGGCCAAGGGTCACTCGAGATTAGTCCG	3.75	3.93	4.02	0.801	4.28	2.45	0.0934	1.06
ATATGTAGGTTAGCTGGGGACATTCAGACTAGGC	1.29	0.981	1.34	0.879	0.737	4.93	2.11	1.3

Sequence	PBM binding z-score [1]	PBM binding z-score [2]	PBM binding z-score [3]	PBM binding z-score [4]	PBM binding z-score [5]	PBM binding z-score [6]	PBM binding z-score [7]	PBM binding z-score [8]
TAGCCTAGGTCCTGGGCCAGTATACCACGCGAAC	-0.386	-0.497	-0.364	-1.66	-0.311	-0.414	-0.714	-0.78
CTCGAAAGGTCGTGCTCAGGTGAGCATACCAAAC	2.63	5.53	4.45	2.21	5.55	4.12	1.23	0.533
CCTACTGGGCCATCCGGTCATTGATATCAACGTT	1.9	0.787	1.34	-0.598	0.106	0.75	0.677	0.0499
GCGACTGGGGCAAAGCGGGTTACCATAAGGTTGG	0.945	0.446	0.469	-0.587	0.545	2.47	0.0771	-0.483
AGTCGAAGTTCATCTAGGTAACGTAAGATATGCT	2.11	2.84	3.19	3.88	1.91	2.31	-0.00664	3.81
ACAACGAGGGCAATGAGTTGATAGCACGGGTGGC	1.02	1.31	1.71	2.02	0.837	0.856	-0.343	2.98
TTACCAAGGTGAAAGGTCTTTGATGCACGCCTTG	1.15	1.67	0.887	-0.125	2.43	2.13	0.663	-0.219
CAAACTAGGTCACCGGAGGGTCAAAGTCCGCATG	5.26	7.83	6.79	1.19	5.89	4.24	2.21	2.78
CCTGCTAGGTAAATGGTCAGCTAAAGCAGCTCGC	-0.0242	-0.351	-0.323	-0.0563	-0.478	-0.113	-0.416	-0.618
ACTAGTTGGTCAGCTGAGGTCCCACACAATTCGG	0.808	0.425	0.578	0.281	0.206	2.75	0.564	-0.00436
ACTATTAGTTGACTTAGGGCCACCGATACGACGC	0.765	0.549	0.739	0.785	0.774	2.48	0.956	0.47
TCAGACAGGTTAAGGTAACTCAGGTACGCAGTCG	1.33	1.22	1.08	1.43	1.57	3.11	2.5	0.557
TCATATACGTAAACAGGTGAAAGTCCGTAAGTTA	0.865	0.708	0.405	1.91	0.88	0.985	0.342	0.357
TCTTGTAGATCAGCAGGTTAAGCAAGCTGGCCAA	-0.0177	-0.192	-0.525	0.455	0.213	-0.00536	-0.897	-0.751
TCTAGTTGGTCAAAGGTGACACACTCGAAATGCG	2.21	2.9	1.95	1.03	3.06	1.7	0.635	0.44
CTACCAAGGTGATCAAGGTCGTTGATTACTATTC	1.47	0.906	0.808	1.42	1.11	2.71	1.55	2.33
CGTCCAAGGTCAAAGGTCAGTGAAGAGATGACGG	5.42	8.7	7.94	3.87	10	4.99	2.62	4.06
AGAACCAGGGCACGCTGAGTTGATAGCAGAGTAG	0.548	0.797	1.19	-0.0403	0.657	0.883	-0.00671	0.466
